Potency data for 28 compounds are collected here from PubChem BioAssay (NCATS).

SMILES strings stand for the structures. Records with an inconclusive call do not appear. Active and inactive are the calls of the source. Calls come from the whole dose curve; as a rule, active = well fitted curve in the direction sought with a large enough effect; inconclusive = small, poorly fitted or top-dose-only effect, or another doubt; inactive = no such curve, though single readings can be large; an effect the other way counts as inactive or inconclusive.
Potency is the fitted concentration of half-maximal effect.

The test system of one assay is PA-1. The assay is described as follows: Primary qHTS to identify gynecologic anti-cancer compounds using libraries of approved drugs and bioactive compounds (AID 1345084). Note: nearly all actives have a fitted effect of over 55% in size. To be noted: Gynecologic cancer cell panel viability, ATPlite luminescence, 48 h; series mostly up to 57.5 µM. In outline: (§1)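 48 h compound exposure at 37 C, 5% CO2; five-point qHTS. ATPlite luminescence readout of cell ATP.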
In general terms: In qHTS, concentration-response curves come from the screen itself.
Consider `C[C@@H]1C[C@@H]2O[C@H]2/C=C\C=C\C(=O)Cc2c(Cl)c(O)cc(O)c2C(=O)O1`, for which the Potency is 10 µM (active).

In the case of `COc1cc(-c2ncn(/C=C\C(=O)OC(C)C)n2)cc(C(F)(F)F)c1`, the Potency was 0.562 µM (active).

On to `Oc1ccc(CNc2ccccc2F)c2cccnc12`, for which the Potency is 17.8 µM (active).

On to `CC(O)/C=C/C1(O)C2(C)COC1(C)CC(O)C2` (stereo not drawn), for which the Potency result is “inactive”.

For the next assay, the system named is SKOV3. The description is as above. Conditions: Gynecologic cancer cell panel viability, ATPlite luminescence, 48 h; series mostly up to 57.5 µM. In outline:
as §1
In general terms: Cellular ATP, detected with luciferase, serves as a proxy for viable cell number.
For `Nc1nccn2c(C3CCC(C(=O)O)CC3)nc(-c3cc4cccc(Cl)c4[nH]3)c12` (stereo not drawn), the Potency is 3.16 µM (active).

`COc1cc(C2c3cc4c(c(O)c3CC(CO)C2C(=O)O)OCO4)cc(OC)c1O` (stereo not drawn): the Potency is 11.2 µM (active).

As for `CNC(=O)c1cccc(-c2ccc3c(N4CCOC[C@@H]4C)nc(N4CCOC[C@@H]4C)nc3n2)c1`, the Potency is 1.58 µM (active).

Turning to `CC(C)(C#N)c1ccc(N2C(=O)OCc3cnc4ccc(-c5cnc6ccccc6c5)cc4c32)cc1`, the Potency was 2.82 µM (active).

Regarding `CCCCC1CCN(CCCC(=O)c2ccccc2C)CC1`, the Potency entry is “inactive”.

Regarding `CCOC(=O)Nc1cc(-c2ccc(C)c(NS(C)(=O)=O)c2)nn2c(C)nnc12`, the Potency was 7.08 µM (active).

For `CCOc1cc2ncc(C#N)c(Nc3ccc(F)c(Cl)c3)c2cc1NC(=O)/C=C/CN(C)C`, the Potency was 0.398 µM (active).

With `CC(C)C(CO)Nc1nc(Nc2cc(N)cc(Cl)c2)c2ncn(C(C)C)c2n1` (stereo not drawn), the Potency is 28.2 µM (active).

With `C=C1C(=O)OC2C1CCC(=C)C1CC(OC(C)=O)C(=C)C12` (stereo not drawn), the Potency result is “inactive”.

Consider `COc1cc2c(cc1OC)[C@@H]1[C@H](O)[C@@H](OC)C=C3CCN(C2)[C@H]31`, for which the Potency entry was “inactive”.

Another assay has as its system Tov-21-G. The description is as above. Conditions: Gynecologic cancer cell panel viability, ATPlite luminescence, 48 h; series mostly up to 57.5 µM. In outline:
as §1
Regarding `Nc1nccn2c(C3CCC(C(=O)O)CC3)nc(-c3cc4cccc(Cl)c4[nH]3)c12` (stereo not drawn), the Potency was 4.47 µM (active).

Consider `CNC(=O)c1cccc(-c2ccc3c(N4CCOC[C@@H]4C)nc(N4CCOC[C@@H]4C)nc3n2)c1`, for which the Potency is 1.41 µM (active).

With `O=C(CSc1nc2c(c(=O)n1-c1ccccc1)SCC2)Nc1ccc(-c2ccccc2)cn1`, the Potency was 0.316 µM (active).

For the compound `C[C@H]1[C@H](O)O[C@@H]2O[C@@]3(C)CC[C@H]4[C@H](C)CC[C@@H]1[C@@]24OO3`, the Potency was 28.2 µM (active).

Turning to `CC1(C)CC(=O)C2=C(C1)NC(=S)NC2c1cccc(O)c1` (stereo not drawn), the Potency was 1.26 µM (active).

For `CC(C)(C#N)c1ccc(N2C(=O)OCc3cnc4ccc(-c5cnc6ccccc6c5)cc4c32)cc1`, the Potency is 10 µM (active).

With `CCCCC1CCN(CCCC(=O)c2ccccc2C)CC1`, the Potency result is “inactive”.

For `O=C(Nc1ccc(S(=O)(=O)C(F)(F)F)cc1)C1=CCN(c2ncccc2C(F)(F)F)CC1`, the Potency entry is “inactive”.

Take `Cn1c(=O)n(-c2ccc(C(C)(C)C#N)cc2)c2c3cc(C#Cc4cccnc4)ccc3ncc21`: the Potency was 0.158 µM (active).

Consider `CCOc1cc2ncc(C#N)c(Nc3ccc(F)c(Cl)c3)c2cc1NC(=O)/C=C/CN(C)C`, for which the Potency was 1 µM (active).

As for `CC(C)C(CO)Nc1nc(Nc2cc(N)cc(Cl)c2)c2ncn(C(C)C)c2n1` (stereo not drawn), the Potency was 22.4 µM (active).

With `Cn1cc(S(=O)(=O)c2ccc(Cl)cc2)c2cccc(N3CCNCC3)c21`, the Potency is 20 µM (active).

Regarding `COC(=O)C1(C)c2[nH]c3ccccc3c2CCN1C(=O)CCl` (stereo not drawn), the Potency was 22.4 µM (active).

For another assay, the system named is Tov112D. The assay is described as above. Conditions: Gynecologic cancer cell panel viability, ATPlite luminescence, 48 h; series mostly up to 57.5 µM. In outline:
as §1
As to `COc1cc(C2c3cc4c(c(O)c3CC(CO)C2C(=O)O)OCO4)cc(OC)c1O` (stereo not drawn), the Potency is 4.47 µM (active).

Turning to `O=C(CSc1nc2c(c(=O)n1-c1ccccc1)SCC2)Nc1ccc(-c2ccccc2)cn1`, the Potency was 0.158 µM (active).

Take `CC1(C)CC(=O)C2=C(C1)NC(=S)NC2c1cccc(O)c1` (stereo not drawn): the Potency is 0.891 µM (active).

In the case of `COc1cc2ncnc(Nc3cccc(Cl)c3F)c2cc1OC(=O)N1CCN(C)C[C@H]1C`, the Potency is 22.4 µM (active).

Turning to `COc1cc(OC)c(/C=C/S(=O)(=O)Cc2ccc(OC)c(NCC(=O)O)c2)c(OC)c1`, the Potency is 0.316 µM (active).

Take `CCN(CC)c1ccc2c(O)c(C=Nc3ccc(CC(=O)O)c(-c4c5c(nc6ccccc46)CCC(C(=O)NN)C5)c3)c(=O)oc2c1` (stereo not drawn): the Potency entry is “inactive”.

Turning to `CC(=O)NC1=NN(C(C)=O)C(C)(c2ccccc2)S1` (stereo not drawn), the Potency is 3.16 µM (active).

Consider `CC(C)C(CO)Nc1nc(Nc2cc(N)cc(Cl)c2)c2ncn(C(C)C)c2n1` (stereo not drawn), for which the Potency is 20 µM (active).

As to `C[C@@H]1C[C@@H]2O[C@H]2/C=C\C=C\C(=O)Cc2c(Cl)c(O)cc(O)c2C(=O)O1`, the Potency result is “inactive”.

As to `Cn1cc(S(=O)(=O)c2ccc(Cl)cc2)c2cccc(N3CCNCC3)c21`, the Potency is 28.2 µM (active).

Consider `C=C1C(=O)OC2C1CCC(=C)C1CC(OC(C)=O)C(=C)C12` (stereo not drawn), for which the Potency result was “inactive”.

Consider `C/C=C/c1ccc(O[C@@H]2O[C@H](CO)[C@@H](O)[C@H](O)[C@H]2O)c(OC)c1`, for which the Potency result is “inactive”.

Turning to `CCS(=O)(=O)N1CCN(c2ccc(Nc3ncc(C(N)=O)c(NC4CC4)n3)cc2)CC1`, the Potency entry was “inactive”.

System in a further assay: not listed separately
The assay is described as follows: qHTS assay to identify inhibitors of the type 1 interferon - major histocompatibility complex class I in skeletal muscle: Counter screen cell viability and HiBit confirmation (AID 1347412). Note: nearly all actives have a fitted effect of over 60% in size. To be noted: iHSKM muscle cells + IFN-b, HiBiT or CellTiter-Glo, 24 h; HiBiT. In outline: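 Duplicate plates, pinned identically: one read for HiBiT-tagged endogenous HLA-B luminescence, the other for ATP-content viability via CellTiter Glo. Cells were genome-engineered human myoblasts given 4 ng/ml IFN-b; compounds 12-pt, 1:3 from 46 uM final; 24 hr exposure.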
For the compound `CCOc1cc2ncc(C#N)c(Nc3ccc(F)c(Cl)c3)c2cc1NC(=O)/C=C/CN(C)C`, the Potency is 1.98 µM (active).

Regarding `CCN1CCN(Cc2ccc(NC(=O)Nc3ccc(Oc4cc(NC)ncn4)cc3)cc2C(F)(F)F)CC1`, the Potency is 5.57 µM (active).

Consider `CCS(=O)(=O)N1CCN(c2ccc(Nc3ncc(C(N)=O)c(NC4CC4)n3)cc2)CC1`, for which the Potency is 1.98 µM (active).
